# According to PubChem BioAssay (NCATS):
# The source made the active and inactive calls. Entries that show only a call come without a potency. Calls come from the whole dose curve; as a rule, active = well fitted curve in the direction sought with a large enough effect; inconclusive = small, poorly fitted or top-dose-only effect, or another doubt; inactive = no such curve, though single readings can be large or run the other way.
# Target: Guanine nucleotide-binding protein G(i) subunit alpha-1 (Homo sapiens) (UniProt P63096)
# Assay: qHTS Assay for Inhibitors of RGS12 GoLoco Motif Activity (Green Fluorophore) (AID 879);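 note: negative values mean loss of peptide binding seen as reduced polarization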
# Settings: Galphai1/FITC-RGS12 GoLoco peptide, fluorescence polarization; series mostly up to 57.1 µM
# Outline: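 A drop in FITC polarization marked displacement of the FITC-tagged RGS12 GoLoco peptide (10 nM) from Gαi1 (50 nM). Compounds were incubated 10 min at room temperature in Tris pH 7.5 buffer containing 150 mM NaCl, 0.1 mM GDP and 0.05% NP40; unlabeled peptide titration served as control.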
# Sequence of Guanine nucleotide-binding protein G(i) subunit alpha-1 (Homo sapiens) (P63096 whole entry, looked up): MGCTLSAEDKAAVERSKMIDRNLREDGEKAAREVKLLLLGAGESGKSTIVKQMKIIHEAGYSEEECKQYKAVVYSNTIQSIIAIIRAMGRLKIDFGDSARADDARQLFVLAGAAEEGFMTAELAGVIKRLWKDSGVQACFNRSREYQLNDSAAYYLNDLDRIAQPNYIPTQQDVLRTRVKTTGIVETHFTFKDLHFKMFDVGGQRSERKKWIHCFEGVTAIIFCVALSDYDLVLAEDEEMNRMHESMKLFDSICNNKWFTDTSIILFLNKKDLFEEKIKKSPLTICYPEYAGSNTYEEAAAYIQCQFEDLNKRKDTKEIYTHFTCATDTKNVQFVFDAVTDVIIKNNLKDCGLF
row,SMILES,Potency
1,NOCC(=O)O,inactive
2,NCCNS(=O)(=O)c1cccc2c(Cl)cccc12,inactive
3,O=c1cc(-c2ccccc2)[nH]c2nc(Cl)ccc12,inactive
4,S=C(S)N1CCCC1,inactive
5,CCCn1c(=O)c2[nH]c(-c3ccc(S(=O)(=O)O)cc3)nc2n(CCC)c1=O,inactive
6,N=C(N)c1ccccc1,inactive
7,COc1ccc(C(=O)NCc2cccnc2)cc1C(=O)NCc1cccnc1,inactive
8,O=c1ccc2c(OCCCCc3ccccc3)c3ccoc3cc2o1,inactive
9,CCC(=O)N1CCN(C(=O)c2ccccc2)CC1,inactive
10,COc1cc(CC(=O)O)ccc1O,inactive
11,C=CCn1c(=O)c2c(nc(-c3ccc(S(=O)(=O)O)cc3)n2C)n(C)c1=O,inactive
12,NC(=O)c1ccccc1,inactive
13,NC1(C(=O)O)CC1,inactive
14,CC(C)NC[C@H](O)COc1ccc(CC(N)=O)cc1,inactive
15,COc1ccccc1N1CCN(CCN(C(=O)c2ccc(F)cc2)c2ccccn2)CC1,inactive
16,Cc1nc(N=Nc2ccc(S(=O)(=O)O)cc2S(=O)(=O)O)c(COP(=O)(O)O)c(C=O)c1O,inactive
17,c1ccc2nc(C3=NCCN3)ccc2c1,inactive

row,SMILES,Potency
1,CN1CCN(c2nc3cc(C(F)(F)F)ccc3n3cccc23)CC1,inactive
2,Nc1ccc(N2C(=O)c3ccccc3C2=O)c(Cl)c1,inactive
3,COC(=O)[C@H](NC(=O)c1cc(-c2ccccc2)nc2ccccc12)c1ccccc1,inactive
4,NCCCCN=C(N)N,inactive
5,C#CCn1c(=O)c2c(ncn2C)n(C)c1=O,inactive
6,O=C(O)c1cc(=O)cc(C(=O)O)[nH]1,inactive
7,CC[C@@H]1Cc2cc(O)ccc2C2=C1c1ccc(O)cc1C[C@H]2CC,inactive
8,CCN(c1nc(N)c(C(=O)N=C(N)N)nc1Cl)C(C)C,inactive
9,N#CC(C#N)=C(N)/C(C#N)=C/c1ccc(O)cc1,inactive
10,CCCc1c(OCCCOc2ccc(OCC(=O)O)cc2)ccc(C(C)=O)c1O,inactive
11,O=C(O)/C(=C/c1c(C(=O)O)[nH]c2cc(Cl)cc(Cl)c12)c1ccccc1,inactive
12,CC(=O)C(C)=O,inactive
13,CCCCCCCCCCCCCCSCC(=O)O,inactive
14,Nn1nnc2ccccc21,inactive
15,CCN1C(=O)C=CC1=O,inactive
16,NCCCNCCCCNCCCN,inactive
17,Nc1ncnc2c1ncn2C1CCCC1,inactive
